How the values were obtained:
Experiment in all cases: PBM; 200 nM protein, PBS
Settings in all cases: dsDNA, one strand shown
HOXB9 [1] = target: HOXB9 (Homo sapiens, UniProt P17482 171-250, T197M)
HOXC9 [2] = target: HOXC9 (Homo sapiens, UniProt P31274 178-260, K195R)
HOXC10 [3] = target: HOXC10 (Homo sapiens, UniProt Q9NYD6 254-340)
HOXB9 [4] = target: HOXB9 (Homo sapiens, UniProt P17482 171-250)
HOXC9 [5] = target: HOXC9 (Homo sapiens, UniProt P31274 178-260)
HOXD13 [6] = target: HOXD13 (Homo sapiens, UniProt P35453 263-343, T313R)
HOXC9 [7] = target: HOXC9 (Homo sapiens, UniProt P31274 178-260, R193K)
HOXC10 [8] = target: HOXC10 (Homo sapiens, UniProt Q9NYD6 254-340, K271E)
HOXB9 [9] = target: HOXB9 (Homo sapiens, UniProt P17482 171-250, R186Q)
HOXC9 [10] = target: HOXC9 (Homo sapiens, UniProt P31274 178-260, R222W)
MSX2 [11] = target: MSX2 (Homo sapiens, UniProt P35548 130-214, R199I)
MSX2 [12] = target: MSX2 (Homo sapiens, UniProt P35548 130-214)
PROP1 [13] = target: PROP1 (Homo sapiens, UniProt O75360 56-141)
PROP1 [14] = target: PROP1 (Homo sapiens, UniProt O75360 56-141, R99H)
PROP1 [15] = target: PROP1 (Homo sapiens, UniProt O75360 56-141, F88S)
MSX2 [16] = target: MSX2 (Homo sapiens, UniProt P35548 130-214, F161Y)
ALX1 [17] = target: ALX1 (Homo sapiens, UniProt Q15699 118-204, L144V)
ALX1 [18] = target: ALX1 (Homo sapiens, UniProt Q15699 118-204, L144R)
HOXD13 [19] = target: HOXD13 (Homo sapiens, UniProt P35453 263-343)
HOXD13 [20] = target: HOXD13 (Homo sapiens, UniProt P35453 263-343, T313A)
ALX1 [21] = target: ALX1 (Homo sapiens, UniProt Q15699 118-204)
Sequence of ALX1 (Homo sapiens, UniProt Q15699 118-204) (Q15699 118-204): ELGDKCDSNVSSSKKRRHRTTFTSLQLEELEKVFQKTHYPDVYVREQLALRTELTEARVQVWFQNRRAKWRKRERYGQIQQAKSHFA

Sequence of HOXC9 (Homo sapiens, UniProt P31274 178-260) (P31274 178-260): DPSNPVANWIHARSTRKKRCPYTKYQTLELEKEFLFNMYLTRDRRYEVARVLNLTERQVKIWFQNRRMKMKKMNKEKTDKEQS
Sequence of HOXC10 (Homo sapiens, UniProt Q9NYD6 254-340, K271E) (Q9NYD6 254-340 K271E): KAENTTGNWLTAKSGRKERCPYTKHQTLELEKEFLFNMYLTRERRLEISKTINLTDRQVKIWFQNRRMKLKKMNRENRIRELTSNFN
Sequence of HOXC9 (Homo sapiens, UniProt P31274 178-260, R222W) (P31274 178-260 R222W): as the sequence (P31274 178-260) above, with R45W counted along it
Sequence of HOXB9 (Homo sapiens, UniProt P17482 171-250, R186Q) (P17482 171-250 R186Q): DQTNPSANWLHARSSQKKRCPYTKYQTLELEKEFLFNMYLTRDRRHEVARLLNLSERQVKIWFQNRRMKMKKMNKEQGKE
Sequence of HOXB9 (Homo sapiens, UniProt P17482 171-250, T197M) (P17482 171-250 T197M): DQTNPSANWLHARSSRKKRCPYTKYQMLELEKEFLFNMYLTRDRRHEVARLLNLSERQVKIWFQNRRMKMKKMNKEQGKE
Sequence of HOXC10 (Homo sapiens, UniProt Q9NYD6 254-340) (Q9NYD6 254-340): as the sequence (Q9NYD6 254-340 K271E) above, with E18K counted along it
Sequence of HOXC9 (Homo sapiens, UniProt P31274 178-260, K195R) (P31274 178-260 K195R): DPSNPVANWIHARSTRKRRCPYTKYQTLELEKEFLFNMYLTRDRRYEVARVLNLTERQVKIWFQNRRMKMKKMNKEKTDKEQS
Sequence of HOXD13 (Homo sapiens, UniProt P35453 263-343, T313R) (P35453 263-343 T313R): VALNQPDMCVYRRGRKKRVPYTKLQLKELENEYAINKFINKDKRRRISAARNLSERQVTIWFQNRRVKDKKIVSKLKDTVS
Sequence of HOXB9 (Homo sapiens, UniProt P17482 171-250) (P17482 171-250): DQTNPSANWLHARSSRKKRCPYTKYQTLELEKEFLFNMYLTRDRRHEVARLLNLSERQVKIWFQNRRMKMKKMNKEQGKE
Sequence of HOXD13 (Homo sapiens, UniProt P35453 263-343) (P35453 263-343): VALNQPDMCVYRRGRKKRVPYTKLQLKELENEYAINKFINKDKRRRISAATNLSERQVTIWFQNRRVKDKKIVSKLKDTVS
Sequence of HOXD13 (Homo sapiens, UniProt P35453 263-343, T313A) (P35453 263-343 T313A): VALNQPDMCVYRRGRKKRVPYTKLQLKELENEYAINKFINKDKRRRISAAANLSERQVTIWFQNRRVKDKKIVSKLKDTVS
Sequence of HOXC9 (Homo sapiens, UniProt P31274 178-260, R193K) (P31274 178-260 R193K): as the sequence (P31274 178-260) above, with R16K counted along it
Sequence of PROP1 (Homo sapiens, UniProt O75360 56-141, F88S) (O75360 56-141 F88S): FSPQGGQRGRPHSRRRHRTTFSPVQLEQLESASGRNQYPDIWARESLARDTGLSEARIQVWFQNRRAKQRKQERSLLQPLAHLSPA
Sequence of ALX1 (Homo sapiens, UniProt Q15699 118-204, L144R) (Q15699 118-204 L144R): as the sequence (Q15699 118-204) above, with L27R counted along it
Sequence of ALX1 (Homo sapiens, UniProt Q15699 118-204, L144V) (Q15699 118-204 L144V): as the sequence (Q15699 118-204) above, with L27V counted along it
Sequence of PROP1 (Homo sapiens, UniProt O75360 56-141, R99H) (O75360 56-141 R99H): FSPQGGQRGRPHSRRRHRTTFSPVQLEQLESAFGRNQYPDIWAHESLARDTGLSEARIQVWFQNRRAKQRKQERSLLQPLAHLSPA
Sequence of MSX2 (Homo sapiens, UniProt P35548 130-214, F161Y) (P35548 130-214 F161Y): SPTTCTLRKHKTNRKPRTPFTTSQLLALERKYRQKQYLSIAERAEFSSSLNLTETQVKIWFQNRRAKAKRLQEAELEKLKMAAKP
Sequence of MSX2 (Homo sapiens, UniProt P35548 130-214) (P35548 130-214): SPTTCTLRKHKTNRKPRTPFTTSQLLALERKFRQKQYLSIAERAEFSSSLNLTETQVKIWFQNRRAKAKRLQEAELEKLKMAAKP
Sequence of PROP1 (Homo sapiens, UniProt O75360 56-141) (O75360 56-141): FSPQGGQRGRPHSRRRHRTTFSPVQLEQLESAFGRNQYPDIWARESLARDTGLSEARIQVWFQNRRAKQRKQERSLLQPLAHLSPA
Sequence of MSX2 (Homo sapiens, UniProt P35548 130-214, R199I) (P35548 130-214 R199I): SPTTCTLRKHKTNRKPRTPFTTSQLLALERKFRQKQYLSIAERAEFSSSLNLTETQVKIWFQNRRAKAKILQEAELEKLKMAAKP

For AATTTTAT, the binding signal (HOXB9 [1]) was 9.84 upbm affinity estimate (log intensity, higher = more binding, comparable within an allelic series), the binding signal (HOXC9 [2]) was 12.6 upbm affinity estimate (log intensity, higher = more binding, comparable within an allelic series) and the binding signal (HOXC10 [3]) was 12.3 upbm affinity estimate (log intensity, higher = more binding, comparable within an allelic series). The binding signal (HOXB9 [4]) was 11.9 upbm affinity estimate (log intensity, higher = more binding, comparable within an allelic series), the binding signal (HOXC9 [5]) was 12.7 upbm affinity estimate (log intensity, higher = more binding, comparable within an allelic series) and the binding signal (HOXD13 [6]) was 10.7 upbm affinity estimate (log intensity, higher = more binding, comparable within an allelic series). The binding signal (HOXC9 [7]) was 12.6 upbm affinity estimate (log intensity, higher = more binding, comparable within an allelic series), the binding signal (HOXC10 [8]) was 11.7 upbm affinity estimate (log intensity, higher = more binding, comparable within an allelic series) and the binding signal (HOXB9 [9]) was 11.6 upbm affinity estimate (log intensity, higher = more binding, comparable within an allelic series). The binding signal (HOXC9 [10]) was 11.2 upbm affinity estimate (log intensity, higher = more binding, comparable within an allelic series).
CCGCCTGC was tested, and the binding signal (HOXB9 [1]) was 8.29 upbm affinity estimate (log intensity, higher = more binding, comparable within an allelic series), the binding signal (HOXC9 [2]) was 9.62 upbm affinity estimate (log intensity, higher = more binding, comparable within an allelic series) and the binding signal (HOXB9 [4]) was 8.24 upbm affinity estimate (log intensity, higher = more binding, comparable within an allelic series). The binding signal (HOXC9 [5]) was 9.64 upbm affinity estimate (log intensity, higher = more binding, comparable within an allelic series), the binding signal (MSX2 [11]) was 9.41 upbm affinity estimate (log intensity, higher = more binding, comparable within an allelic series) and the binding signal (HOXC9 [7]) was 9.49 upbm affinity estimate (log intensity, higher = more binding, comparable within an allelic series). For the same sequence, the binding signal (MSX2 [12]) was 9.55 upbm affinity estimate (log intensity, higher = more binding, comparable within an allelic series), the binding signal (PROP1 [13]) was 6.72 upbm affinity estimate (log intensity, higher = more binding, comparable within an allelic series) and the binding signal (PROP1 [14]) was 6.65 upbm affinity estimate (log intensity, higher = more binding, comparable within an allelic series). The binding signal (HOXB9 [9]) was 8.24 upbm affinity estimate (log intensity, higher = more binding, comparable within an allelic series), the binding signal (HOXC9 [10]) was 9.72 upbm affinity estimate (log intensity, higher = more binding, comparable within an allelic series) and the binding signal (PROP1 [15]) was 6.62 upbm affinity estimate (log intensity, higher = more binding, comparable within an allelic series). The binding signal (MSX2 [16]) was 9.55 upbm affinity estimate (log intensity, higher = more binding, comparable within an allelic series).
With CTATTAAA the binding signal (HOXB9 [1]) was 9.97 upbm affinity estimate (log intensity, higher = more binding, comparable within an allelic series), the binding signal (HOXC9 [2]) was 12.6 upbm affinity estimate (log intensity, higher = more binding, comparable within an allelic series) and the binding signal (HOXB9 [4]) was 11.9 upbm affinity estimate (log intensity, higher = more binding, comparable within an allelic series). For the same sequence, the binding signal (HOXC9 [5]) was 12.8 upbm affinity estimate (log intensity, higher = more binding, comparable within an allelic series), the binding signal (ALX1 [17]) was 9.79 upbm affinity estimate (log intensity, higher = more binding, comparable within an allelic series) and the binding signal (HOXD13 [6]) was 11 upbm affinity estimate (log intensity, higher = more binding, comparable within an allelic series). For the same sequence, the binding signal (HOXC9 [7]) was 12.7 upbm affinity estimate (log intensity, higher = more binding, comparable within an allelic series), the binding signal (ALX1 [18]) was 9.81 upbm affinity estimate (log intensity, higher = more binding, comparable within an allelic series) and the binding signal (HOXD13 [19]) was 12 upbm affinity estimate (log intensity, higher = more binding, comparable within an allelic series). The binding signal (HOXC10 [8]) was 11.8 upbm affinity estimate (log intensity, higher = more binding, comparable within an allelic series), the binding signal (HOXD13 [20]) was 11.9 upbm affinity estimate (log intensity, higher = more binding, comparable within an allelic series) and the binding signal (HOXB9 [9]) was 11.6 upbm affinity estimate (log intensity, higher = more binding, comparable within an allelic series). The binding signal (HOXC9 [10]) was 11.1 upbm affinity estimate (log intensity, higher = more binding, comparable within an allelic series) and the binding signal (ALX1 [21]) was 10.3 upbm affinity estimate (log intensity, higher = more binding, comparable within an allelic series).
For CATTAAAA, the binding signal (HOXB9 [1]) was 9.91 upbm affinity estimate (log intensity, higher = more binding, comparable within an allelic series), the binding signal (HOXC9 [2]) was 12.6 upbm affinity estimate (log intensity, higher = more binding, comparable within an allelic series) and the binding signal (HOXC10 [3]) was 12.1 upbm affinity estimate (log intensity, higher = more binding, comparable within an allelic series). The binding signal (HOXB9 [4]) was 12 upbm affinity estimate (log intensity, higher = more binding, comparable within an allelic series), the binding signal (HOXC9 [5]) was 12.7 upbm affinity estimate (log intensity, higher = more binding, comparable within an allelic series) and the binding signal (HOXC9 [7]) was 12.6 upbm affinity estimate (log intensity, higher = more binding, comparable within an allelic series). The binding signal (HOXC10 [8]) was 11.8 upbm affinity estimate (log intensity, higher = more binding, comparable within an allelic series), the binding signal (HOXD13 [20]) was 11.6 upbm affinity estimate (log intensity, higher = more binding, comparable within an allelic series) and the binding signal (HOXB9 [9]) was 11.7 upbm affinity estimate (log intensity, higher = more binding, comparable within an allelic series). For the same sequence, the binding signal (HOXC9 [10]) was 11 upbm affinity estimate (log intensity, higher = more binding, comparable within an allelic series).
With ATAAAACA the binding signal (HOXB9 [1]) was 9.83 upbm affinity estimate (log intensity, higher = more binding, comparable within an allelic series), the binding signal (HOXC9 [2]) was 12.4 upbm affinity estimate (log intensity, higher = more binding, comparable within an allelic series) and the binding signal (HOXC10 [3]) was 12.2 upbm affinity estimate (log intensity, higher = more binding, comparable within an allelic series). For the same sequence, the binding signal (HOXB9 [4]) was 11.8 upbm affinity estimate (log intensity, higher = more binding, comparable within an allelic series), the binding signal (HOXC9 [5]) was 12.5 upbm affinity estimate (log intensity, higher = more binding, comparable within an allelic series) and the binding signal (HOXD13 [6]) was 10.7 upbm affinity estimate (log intensity, higher = more binding, comparable within an allelic series). The binding signal (HOXC9 [7]) was 12.5 upbm affinity estimate (log intensity, higher = more binding, comparable within an allelic series), the binding signal (HOXD13 [19]) was 11.9 upbm affinity estimate (log intensity, higher = more binding, comparable within an allelic series) and the binding signal (HOXC10 [8]) was 11.6 upbm affinity estimate (log intensity, higher = more binding, comparable within an allelic series). For the same sequence, the binding signal (HOXD13 [20]) was 11.6 upbm affinity estimate (log intensity, higher = more binding, comparable within an allelic series), the binding signal (HOXB9 [9]) was 11.5 upbm affinity estimate (log intensity, higher = more binding, comparable within an allelic series) and the binding signal (HOXC9 [10]) was 11.1 upbm affinity estimate (log intensity, higher = more binding, comparable within an allelic series).
In the case of ACAATAAA, the binding signal (HOXB9 [1]) is reported as 9.83 upbm affinity estimate (log intensity, higher = more binding, comparable within an allelic series), the binding signal (HOXC9 [2]) is reported as 12.6 upbm affinity estimate (log intensity, higher = more binding, comparable within an allelic series) and the binding signal (HOXC10 [3]) is reported as 12.3 upbm affinity estimate (log intensity, higher = more binding, comparable within an allelic series). For the same sequence, the binding signal (HOXB9 [4]) was 12 upbm affinity estimate (log intensity, higher = more binding, comparable within an allelic series), the binding signal (HOXC9 [5]) was 12.9 upbm affinity estimate (log intensity, higher = more binding, comparable within an allelic series) and the binding signal (HOXD13 [6]) was 10.9 upbm affinity estimate (log intensity, higher = more binding, comparable within an allelic series). For the same sequence, the binding signal (HOXC9 [7]) was 12.7 upbm affinity estimate (log intensity, higher = more binding, comparable within an allelic series), the binding signal (HOXD13 [19]) was 12.1 upbm affinity estimate (log intensity, higher = more binding, comparable within an allelic series) and the binding signal (HOXC10 [8]) was 11.7 upbm affinity estimate (log intensity, higher = more binding, comparable within an allelic series). For the same sequence, the binding signal (HOXD13 [20]) was 11.8 upbm affinity estimate (log intensity, higher = more binding, comparable within an allelic series), the binding signal (HOXB9 [9]) was 11.7 upbm affinity estimate (log intensity, higher = more binding, comparable within an allelic series) and the binding signal (HOXC9 [10]) was 11.1 upbm affinity estimate (log intensity, higher = more binding, comparable within an allelic series).
